Screening data deposited in PubChem by National Center for Advancing Translational Sciences (NCATS).
TDP1 cell CPT = qHTS for Inhibitors of human tyrosyl-DNA phosphodiesterase 1 (TDP1): qHTS in cells in presence of CPT; actives 12% (n = 420,000); Potency, µM (series often up to 46.2 µM), for inactives: top-dose activity change, negative = growth inhibition, usual class: inhibitors; chicken DT40 Tdp1-/-;hTDP1 cells + 20 nM CPT, ATP luminescence, 48 h; note: nearly all actives have a fitted effect of over 55% in size
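Chicken DT40 Tdp1-/- cells stably complemented with human TDP1 were seeded at 400 cells/well in medium containing 20 nM camptothecin, exposed to pin-transferred compounds, and grown at 37 °C for at least 48 hr. Viability was read as ATP luminescence.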
HT1080NT lethal = qHTS for induction of synthetic lethality in tumor cells producing 2HG: qHTS for the HT-1080-NT fibrosarcoma cell line | HT-1080-NT fibrosarcoma viability, CellTiter-Glo ATP luminescence, 48 h | actives 1.6% (n = 360,000) | Potency, µM (top dose mostly 46.1 µM), for the others: top-dose activity, negative = less viability, most hits filed as cytotoxic;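 note: NT is the 2HG producing partner of a matched IDH1 knockdown line; 0% = DMSO-treated cells and -100% = media-only wells without cells; nearly all actives have a fitted effect of over 55% in size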
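Viability of the 2HG-overproducing fibrosarcoma line after 48 hours of compound exposure at 37 degrees C was determined by luminescence with CellTiter-Glo, and concentration-effect curves were then fitted and categorized.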
KB-V1 MDR tox = qHTS assay for MDR1-selective chemotherapeutics: Primary screen using the drug-selected MDR subline cells KB-V1; KB-V1 MDR cells viability, CellTiter-Glo, 72 h; Potency, µM (titrated, usually from 46.1 µM), hits mostly cytotoxic; actives 3.4% (n = 400,000); AID 1347076, 2019; note: nearly all actives have a fitted effect of over 60% in size
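Potencies derive from concentration-effect curves fitted to normalized luminescence (CellTiter-Glo) of KB-V1 cells treated for 72 h at 37 degrees C in phenol-red-free DMEM containing 10% FBS.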
TDP1 cell noCPT = qHTS for Inhibitors of human tyrosyl-DNA phosphodiesterase 1 (TDP1): qHTS in cells in absence of CPT; DT40 Tdp1-/- hTDP1 cells, no CPT, ATP luminescence, 48 h; Potency, µM (highest dose often 46.2 µM), inactives show at the highest dose activity change, negative = growth inhibition, most hits filed as inhibitors; actives 15% (n = 420,000); note: nearly all actives have a fitted effect of over 55% in size
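Cells were dispensed at 400 per well, compounds added by pin tool, plates incubated ≥48 hr at 37 °C, then CellTiter-Glo added for 30 min at room temperature before luminescence reading. Line: DT40 Tdp1-/- complemented with hTDP1; camptothecin omitted.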
KB-3-1 tox = qHTS assay for MDR1-selective chemotherapeutics: Primary screen using the parental adenocarcinoma cell KB-3-1; KB-3-1 viability, CellTiter-Glo ATP luminescence, 72 h; actives 1.4% (n = 400,000); Potency, µM (highest dose often 46.1 µM), most hits filed as cytotoxic; AID 1347075, 2019; note: nearly all actives have a fitted effect of over 60% in size
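Luminescent ATP read-out (CellTiter-Glo) measures survival of drug-naive KB-3-1 cells after 72 h compound exposure at 37 °C. Titration series was screened from lowest to highest concentration, with DMSO vehicle plates as background controls.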
HT1080 IDH1KD tx = qHTS for induction of synthetic lethality in tumor cells producing 2HG: qHTS for the HT-1080-IDH1KD cell line | HT-1080 IDH1 knockdown viability, ATP luminescence, 48 h | Potency, µM (top dose mostly 46.1 µM), inactives show top-dose activity, negative = toxicity, actives largely listed as cytotoxic | actives 2% (n = 360,000);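 note: 0% = DMSO wells and -100% = cell-free medium wells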
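CellTiter-Glo luminescence after 48 h compound exposure at 37 degrees C of IDH1-knockdown HT-1080 cells in 5% FBS RPMI. %Activity scaled between DMSO wells and cell-free media wells, with curves fitted and assigned curve classes.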
Numbers without * were called inactive; i = inactive; ? = inconclusive; nt = not tested or not shown; [ ] = remark or other dose. Hits are enriched below; roughly 19% of the tested compounds scored in any of these assays. Calls come from the whole dose curve; as a rule, active = well fitted curve in the direction sought with a large enough effect; inconclusive = small, poorly fitted or top-dose-only effect, or another doubt; inactive = no such curve, though single readings can be large; an effect the other way counts as inactive or inconclusive. Unless noted, % is set by controls: 0 for no effect and ±100 for the full control effect; potency is the fitted concentration of half-maximal effect.

SMILES | TDP1 cell CPT | HT1080NT lethal | KB-V1 MDR tox | TDP1 cell noCPT | KB-3-1 tox | HT1080 IDH1KD tx
NS(=O)(=O)c1ccc(CNC(=O)c2ccc(NS(=O)(=O)c3cccs3)cc2)cc1 | 0% | 5% | i | 15% | i | -10%
N#C/C(=C\c1c(Cl)cccc1Cl)c1nn(-c2ccccc2)c(-n2cccc2)c1C#N | 26µM* | ? | i | 21µM* | i | -5%
OC(c1ccc(-c2ccccc2)cc1)c1ncc(-c2ccc(C(F)(F)F)cc2)[nH]1 (stereo not drawn) | ? | ? | i | ? | i | ?
CCCc1cc(C(=O)OC)c2ccccc2n1 | -23% | -1% | i | ? | i | 8%
Cc1ccc(C(=O)NCC(C)NC(=O)c2ccc(C)c(C)c2)cc1C (stereo not drawn) | ? | -8% | i | 26µM* | i | -12%
O=C(COC(=O)c1cnccn1)Nc1ncc(C(F)(F)F)cc1Cl | 13% | 6% | i | 3% | i | 4%
COc1ccc(N(CC(O)Cn2cnc3ccccc32)S(=O)(=O)c2ccc(C)cc2)cc1 (stereo not drawn) | -24% | -1% | i | ? | i | -11%
COc1cccc(-c2nc(S(=O)(=O)c3ccccc3)c(N3CCCCC3)o2)c1 | ? | nt | i | 16µM* | i | nt
Cc1cc(NC(=O)c2ccc3sc([C@@H]4O[C@H](CO)[C@H](O)[C@H](O)[C@H]4O)nc3c2)n(C)n1 | 0% | 22% | i | 3% | i | ?
Cc1ccc(Cl)cc1NC(=O)c1ccc(NC(=O)N2CCSc3ncccc32)cc1 | ? | nt | i | 21µM* | i | nt
O=c1c2ccccc2nc(COc2ccccc2)n1/N=C/c1c[nH]c2ccccc12 | ? | 16% | ? | 16µM* | i | 14%
Oc1cccc(-c2csc(C(O)(c3ccccc3)C(F)(F)F)n2)c1 (stereo not drawn) | ? | ? | i | ? | i | -17%
COc1cccc(-c2cnc3c(NC(C)=O)cc(-c4cc(OC)c(OC)c(OC)c4)cn23)c1 | ? | ? | ? | ? | i | ?
CN1CC[C@@H]2C(=O)N3CCc4ccc(-c5ccc6c(c5)OCO6)cc4[C@@H]3C[C@@H]21 | 18µM* | -1% | i | ? | i | -1%
CCNC1=C(Cl)C(=O)c2ccccc2C1=O | 18µM* | ? | ? | 23µM* | ? | ?
C=CCNC(=O)CN(Cc1ccccc1)S(=O)(=O)c1ccccc1 | -23% | 2% | i | -10% | i | 11%
Oc1ccc(/C=N/Nc2nc(N3CCCCCC3)nc(N3CCCCCC3)n2)c(O)c1 | ? | ? | ? | ? | i | ?
COCCn1c(SCC(=O)c2ccc(OC)cc2)nc2cc(C(=O)NC3CCCC3)ccc2c1=O | 3% | nt | i | -14% | i | nt
NC(=O)c1cccc(CS(=O)(=O)c2ccc(Cl)cc2)c1 | 3% | 15% | i | -9% | i | 16%
CC(C)(C)OC(=O)C[C@@H]1C/C=C\C[C@H](CC(=O)N(CCO)Cc2ccccc2)C(=O)N[C@@H](Cc2ccccc2)COC1=O | ? | 0% | i | ? | i | 11%
O=[N+]([O-])c1ccc(NN=Cc2cc(Br)ccc2O)nc1 | 2.6µM* | 7.3µM* | ? | 1.3µM* | i | 4.6µM*
O=C(O)C1CCCCC1C(=O)Nc1ccc(S(=O)(=O)N2CCOCC2)cc1 (stereo not drawn) | 0% | -6% | i | 8% | i | -1%
Cc1ccc(-n2c(C)nc3c(cnn3-c3ccccc3C)c2=O)cc1F | ? | nt | i | ? | i | nt
CC1=NN(c2ccc(Cl)cc2)C(=O)C1C(c1ccccc1O)c1c(C)[nH]n(-c2ccc(Cl)cc2)c1=O (stereo not drawn) | ? | 23µM* | ? | ? | i | ?
CC(C)(C)NC(=O)C(c1ccc(O)cc1)N(Cc1ccc2c(c1)OCO2)C(=O)CCl (stereo not drawn) | ? | 7% | i | ? | i | 13%
SMILES | TDP1 cell CPT | HT1080NT lethal | KB-V1 MDR tox | TDP1 cell noCPT | KB-3-1 tox | HT1080 IDH1KD tx
CCOc1ccc(S(=O)(=O)N2CCOCC2)cc1NC(=O)CSC(=S)N1CCCC1 | ? | -7% | ? | ? | i | -2%
CCOc1c(C)cnc2c1c(=O)n(Cc1c(F)cccc1Cl)c(=O)n2C | ? | -9% | i | -25% | i | 5%
CC(=O)N1CCC2(CC1)CN(c1ccccc1)C2 | ? | nt | nt | -21% | nt | nt
c1ccc(-c2csc(NNC3=NCCCCC3)n2)cc1 | 2.1µM* | ? | ? | 1.8µM* | i | ?
COc1cc2cc(CN(Cc3cccs3)C(=S)Nc3ccc(C)cc3)c(=O)[nH]c2cc1OC | 26µM* | -13% | i | 16µM* | i | -5%
Cc1ccc(Cn2cnc3c(cnn3C(C)(C)C)c2=O)cc1 | 26µM* | ? | i | 13µM* | i | -3%
O=C(CCCN1C(=O)/C(=C/c2ccc(F)cc2)SC1=S)NC1CCS(=O)(=O)C1 (stereo not drawn) | 18µM* | -3% | ? | ? | i | -16%
NCCCCCCNS(=O)(=O)c1ccc2c(Cl)cccc2c1 | 13µM* | nt | i | 11µM* | ? | nt
CCOc1ccc(C(=O)NCC(=O)Nc2ccc(N3CCOCC3)cc2)cc1OCC | -28% | -28% | i | -3% | i | 0%
O=C(c1ccc(Cl)cc1)c1ccc(Oc2cc(NN3CCCCC3)c([N+](=O)[O-])cc2[N+](=O)[O-])cc1 | ? | -5% | i | -10% | i | -9%
CN(C(=O)/C(N=Nc1cccc(C(F)(F)F)c1)=C(\O)C(F)(F)F)c1ccccc1 | -25% | 11µM* | ? | -10% | i | ?
CCN(CC(=O)Nc1ccc2c(c1)OCCO2)C(=O)c1ccc(S(=O)(=O)N(C)C)cc1 | 2% | 2% | i | -16% | i | -9%
CN(C)C(=O)c1ccc(NC(=O)Cn2nnnc2-c2ccccc2F)cc1 | 15µM* | nt | nt | 18µM* | nt | nt
CCOC(=O)c1ccc(NC(=S)NCCc2ccccc2)cc1 | ? | ? | i | 21µM* | i | -29%
COc1ccc(C2CC(=O)c3c([nH]c(C(=O)OCc4ccccc4)c3C)C2)cc1 (stereo not drawn) | 12µM* | nt | ? | ? | i | nt
CC(=O)c1cc(NC(=O)c2ccccc2)c(=O)oc1C | ? | 6% | i | 33µM* | i | ?
Oc1ccc(/C=N/N(c2ccccc2)c2ccccc2)cc1O | 10µM* | -8% | i | ? | i | ?
